Bioassay records from PubChem BioAssay.
This is a sample that favours compounds with a hit; in the whole collection about 12% have one here.
Pf growth 96h: P. falciparum growth inhibition at 96 hours; P. falciparum luciferase reporter growth, 96 h; Potency, µM (titrated, usually from 28.7 µM), most hits filed as inhibitors; hit rate 6.9% among 320,000
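Two-generation exposure (96 h) targets delayed-death phenotype. Reporter parasites carrying integrated firefly luciferase, in red cells at 2% hematocrit and 0.05% parasitemia final, kept at 37 C, 5% CO2; luminescence loss indicates inhibition.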
SARS PLP yeast: inhibitors of SARS-CoV papain-like protease in yeast | S. cerevisiae expressing SARS-CoV PLpro, growth rescue | Potency, µM (titrated, usually from 32.9 µM), most hits filed as activators | hit rate 0.19% among 330,000; calls by dose curve; also: nearly all actives have a fitted effect of over 55% in size
Sm TGR block: S. mansoni TGR enzyme inhibition; Q962Y6; AID 485364; Potency, µM (doses to about 114 µM), hits mostly inhibitors; purified TGR, DTNB reduction, TNB absorbance 405 nm; hit rate 3% among 360,000; also: nearly all actives have a fitted effect of over 60% in size
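Kinetic colorimetric format: TGR-catalysed, NADPH-driven DTNB reduction monitored via TNB absorbance. Enzyme dispensed at 20 nM; compound exposure 15 min at room temperature before reaction start.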
Pf growth 48h: P. falciparum growth inhibition at 48 hours (one generation); Potency, µM (titrated, usually from 28.7 µM), usual class: inhibitors; P. falciparum luciferase growth in erythrocytes, 48 h; hit rate 5.9% among 310,000
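Erythrocytes infected with P. falciparum carrying an integrated firefly luciferase reporter (2% hematocrit, 0.1% parasitemia final) were exposed to compounds in RPMI 1640 with 0.5% Albumax at 37 C, 5% CO2. Growth inhibition was scored as reduced luminescence.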
Numbers stand for hits; . = inactive; ? = inconclusive; / = not tested or not shown. Unless noted, calls follow the shape of the dose curve; as a rule, active = well fitted curve in the direction sought with a large enough effect; inconclusive = small, poorly fitted or top-dose-only effect, or another doubt; inactive = no such curve, though single readings can be large; an effect the other way counts as inactive or inconclusive.

SMILES	Pf growth 96h	SARS PLP yeast	Sm TGR block	Pf growth 48h
CCOC(=O)c1cc2c(=O)n3ccccc3nc2n(CCCOC)c1=NC(=O)c1ccncc1	?	.	.	.
CC12CC3(C)CC(C)(C1)CC(C(=O)NCc1cccnc1)(C2)C3	12µM	.	.	.
Cc1ccc2nc(Cn3cc(C(F)(F)F)ccc3=O)cc(=O)n2c1	.	.	.	.
Cc1cccc(C(=O)Nc2cc3c(cc2C)n(C)c(=O)n3C)c1	/	/	.	/
COC(=O)c1ccc(N2C(=O)CC(N3CCC(n4c(=O)[nH]c5ccccc54)CC3)C2=O)cc1 (stereo unspecified)	/	.	35.5µM	.
COc1ccc(C(CNC(=O)c2oc3cc(C)c(Cl)cc3c2C)N2CCCCC2)cc1 (stereo unspecified)	.	.	.	5.2µM
COc1ccc(-c2[nH]ncc2/C=N\NC(=O)c2ccc(Br)o2)cc1OC	.	.	.	.
COc1ccc(-c2nc(CN3CCCCC3c3cccnc3)c(C)o2)c(F)c1 (stereo unspecified)	?	.	.	9.28µM
O=C(Nc1ccc(NC(=O)c2ccc([N+](=O)[O-])o2)cc1Cl)c1ccco1	.	.	.	11.7µM
O=C(NNc1c2ccccc2nc2ccccc12)C(O)c1ccccc1 (stereo unspecified)	0.41µM	.	.	?
COC(=O)C1=C(c2c(C)noc2C)C[C@@H]2CC[C@H]1N2C(=O)N1CCC(O)(c2ccc(Cl)cc2)CC1	?	.	.	6.57µM
O=C(Nc1cccc(NC(=O)c2ccccc2)n1)c1ccccc1	?	.	.	.
CCc1nnc(NS(=O)(=O)c2ccc(NC(=S)NC(=O)c3cccnc3)cc2)s1	?	.	17.8µM	.
COc1ccccc1N1CCc2c(C)nc3c(OC)cccc3c21	?	.	.	13.1µM
COc1cc(C)cc(OC)c1OCC(=O)Nc1cc(C)on1	?	.	.	?
CCCN1C(=O)/C(=C/c2ccc(C)o2)SC1=Nc1ccc(OC)cc1	?	.	40µM	?
COc1ccc(C(C)NC(=S)NC2CCCC2)cc1OC (stereo unspecified)	?	.	.	1.9µM
CCCn1c(=N)n(CC(O)COc2ccc(C)cc2)c2ccccc21 (stereo unspecified)	5.2µM	.	.	2.1µM
Cc1ccc(C)c(SCC(=O)NC(=O)NC2CCCC2)c1	?	.	.	?
Cc1ccc(NC(=O)CN(C)C(=O)c2ccc(NC(=O)CC3SC(N4CCCC4)=NC3=O)cc2)cc1 (stereo unspecified)	?	.	.	.
O=C(CCN1CCOCC1)Nc1cc(C(=O)Nc2ccc(Cl)cc2)ccc1N1CC2CC(C1)c1cccc(=O)n1C2 (stereo unspecified)	?	.	.	11.7µM
CC(C)(C)c1ccccc1NC(=S)NC1CCCCC1	9.3µM	?	.	?
CCOCN(C(=O)CCl)c1c(C)cccc1CC	?	.	?	13µM
C[C@H](O)[C@@H](C(=O)N1CCN(C(=O)OC(C)(C)C)CC1)n1cc(CCCCNC(=O)OC(C)(C)C)nn1	.	.	.	.
CCCOc1ccccc1N/C(=N/c1nc(C)cc(C)n1)NC(=O)Nc1ccc(Cl)cc1	.	.	.	13µM
SMILES	Pf growth 96h	SARS PLP yeast	Sm TGR block	Pf growth 48h
CCCc1nnc(NC(=O)CCC(=O)N2CCN(Cc3ccccc3)CC2)s1	?	.	.	.
COc1ccc(NC(=O)c2oc3ccccc3c2NC(=O)C2CC2)cc1OC	12µM	.	.	?
Cc1cccc(OCC(O)CN2CCc3ccccc3C2)c1 (stereo unspecified)	.	.	.	.
CCc1cccc(NC(=O)Cn2cccc2)c1	4.7µM	.	.	.
N/C(Cc1cccc2ccccc12)=N\OC(=O)c1cccs1	.	.	.	13.1µM
C/C(=N\Nc1nc2ccccc2[nH]1)c1ccc(C)o1	.	.	.	?
CCc1ccc(OCc2cc(=O)n3cc(C)sc3n2)cc1	/	/	.	/
Cc1cc(C)cc(NC(=O)C2CCCN(C(=O)c3cnn(-c4ccccc4)c3-n3cccc3)C2)c1 (stereo unspecified)	/	/	.	/
Fc1cccc(Cc2noc(CN3CCCCC3c3ccccn3)n2)c1 (stereo unspecified)	8.3µM	.	.	.
CC(C)Oc1ccc(CNC(=O)c2ccc3c(c2)nc2n3CCOC2)cc1	/	/	.	/
O=C(CCNc1ccccc1)c1cccc([N+](=O)[O-])c1	.	.	0.45µM	.
O=C1C=C(c2ccc3ncccc3c2)C[C@@H](c2ccc3c(c2)OCO3)C1	?	.	.	?
CN1CCN(CC(=O)c2cc(C(C)(C)C)c(O)c(C(C)(C)C)c2)CC1	.	.	.	?
CC1CCc2c(sc(NC(=O)CCCOc3ccc(C(C)(C)C)cc3)c2C(N)=O)C1 (stereo unspecified)	/	/	.	/
O=S(=O)(NCc1ccc(F)cc1)c1ccc(-n2cccn2)cc1	?	.	.	.
O=[N+]([O-])c1ccc(/C=C/c2nc3ccc([N+](=O)[O-])cc3[nH]2)cc1	.	.	.	4.15µM
